Measured values published in PubChem BioAssay (NCATS).
Inconclusive results are not listed. Values without a mark were called inactive. The source made the active and inactive calls. Unless noted, calls come from the whole dose curve; as a rule, active = well fitted inhibition curve with a large enough effect; inconclusive = small, poorly fitted or top-dose-only effect; inactive = no such curve, though single readings can be large or run the other way.

Biological target: Mitogen-activated protein kinase 10 (Mus musculus) (UniProt Q61831)
Experiment: JNK3 AlphaScreen Assay (AID 530; active = well fitted curve in either direction with a large enough effect, not every such curve was filed as active;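 note: kinase came from lysate of stimulated human HepG2 cells; signal reports phosphorylation of biotinylated GST-cJun 1-79 at Ser73 with 10 µM ATP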)
Settings: JNK3 lysate, c-Jun phosphorylation; series mostly up to 57.1 µM; activity change, negative = inhibition: at the top concentration
Summary of the method: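 JNK3 came from HepG2 lysates pre-activated with IL-1beta and TNF-alpha and phosphorylated biotinylated GST-cJun (1-79) at 10 uM ATP, pH 7.6, room temperature. Compounds were titrated. AlphaScreen signal used anti-phospho-cJun (Ser73) antibody.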
% is set by controls: 0 for no effect and ±100 for the full control effect.

SMILES	activity change, negative = inhibition [%]	outcome
CC1N(P(=O)(c2ccccc2)c2ccccc2)CC(O)(c2ccccc2)CC12CC2 (stereo unspecified)	-5.48	
O=P(c1ccccc1)(c1ccccc1)N1CC2(CC2)CC(O)(c2ccccc2)C1 (stereo unspecified)	-5.05	
COC(=O)[C@H]1C[C@@H]1[C@H](NP(=O)(c1ccccc1)c1ccccc1)c1ccccc1		inactive

Biological target: Cytochrome P450 3A4 (Homo sapiens) (UniProt P08684)
Experiment: qHTS Assay for Inhibitors and Substrates of Cytochrome P450 3A4 (AID 884); note: nearly all actives have a fitted effect of over 50% in size; note: potency is the fitted concentration of half-maximal effect
Settings: recombinant CYP3A4, Luciferin-PPXE luminescence; series mostly up to 57.1 µM; activity change, negative = inhibition: at the top concentration
Summary of the method: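 20 nM human CYP3A4 with 25 uM Luciferin-PPXE (at KM) in 200 mM KPO4, preincubated 10 min with compound; NADPH regeneration started a 60 min RT reaction. Luciferin detected by luminescence, normalized to 57 uM ketoconazole as full inhibition.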

Cytochrome P450 3A4 (Homo sapiens), sequence (P08684 whole entry, looked up): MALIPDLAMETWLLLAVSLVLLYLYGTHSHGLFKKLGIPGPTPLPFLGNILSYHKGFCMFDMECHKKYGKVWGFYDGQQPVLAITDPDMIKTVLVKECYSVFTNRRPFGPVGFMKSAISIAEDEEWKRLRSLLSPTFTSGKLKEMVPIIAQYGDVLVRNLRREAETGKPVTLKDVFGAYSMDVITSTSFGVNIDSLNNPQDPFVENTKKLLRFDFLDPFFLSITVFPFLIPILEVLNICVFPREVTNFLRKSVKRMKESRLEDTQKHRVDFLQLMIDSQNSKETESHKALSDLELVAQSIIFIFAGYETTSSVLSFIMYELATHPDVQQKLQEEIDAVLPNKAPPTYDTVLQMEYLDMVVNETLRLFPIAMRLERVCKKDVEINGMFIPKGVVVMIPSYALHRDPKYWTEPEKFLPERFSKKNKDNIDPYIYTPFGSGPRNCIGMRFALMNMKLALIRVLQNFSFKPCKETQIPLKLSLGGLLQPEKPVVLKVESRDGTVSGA

SMILES	Potency	activity change, negative = inhibition [%]
CCC1C(=O)OC[C@H]1Cc1cncn1C (stereo partly specified)	20 µM (active)	
CC(=O)Oc1c2c(c(CC=C(C)C)c3c1C(=O)C1=CC4CC5C(C)(C)OC(C/C=C(\C)C(=O)O)(C4=O)[C@]15O3)OC(C)(CCC=C(C)C)C=C2 (stereo partly specified)	12.6 µM (active)	
CC(=O)OC1C2CCC3C1(CC(O)[C@@]1(O)[C@@H](CC(O)C1(C)C)[C@]3(C)O)C[C@@]2(C)O (stereo partly specified)		-13.4
O=C1CC[C@]2(O)C3Cc4ccc(O)c5c4C2(CCN3CC2CC2)C1O5 (stereo partly specified)		0.124
COc1ccc(C(=O)O)cc1OC		-10.6
CN(C)C1C(=O)C(C(N)=O)=C(O)[C@@]2(O)C(=O)C3=C(O)c4c(O)cccc4[C@@](C)(O)C3CC12 (stereo partly specified)		-2.46
CC(=O)OC1CCC2(C)C3=C(CCC2C1(C)C)[C@@]1(C)CCC(C(C)CCC=C(C)C)[C@@]1(C)CC3 (stereo partly specified)		-26
CCC1C2CC3C4N(C)c5ccccc5[C@]45CC(C2C5O)N3C1O (stereo partly specified)		4.33
OCC1OC(n2cnc3cc(Cl)c(Cl)cc32)C(O)C1O (stereo unspecified)		-22.2
COc1ccc(CC2NC[C@H](O)[C@H]2OC(C)=O)cc1 (stereo partly specified)		-10.5
CC1CC(Cl)CCC1C(=O)OC(C)(C)C (stereo unspecified)		-14.3
CSc1nc(NC(C)C)nc(NC(C)C)n1		9.73
CC1(C)C(C(Cl)Cl)C2(Cl)C(Cl)C(Cl)C1(Cl)C2(Cl)Cl (stereo unspecified)	7.94 µM (active)	
